{"source": "paper PMC5540273", "about": "(PLoS ONE, 2017);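 also: KINOMEscan kinase panel screen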", "data": [{"test_system": "PRKG1", "details": "concentration: 1 μM, replicates: in singlicate; n = 1", "units": {"%Inh": "%"}, "values": [{"smiles": "COc1ccc(Nc2ncc(C#N)c(Nc3ccccc3C(N)=O)n2)cc1N1CCN(C)CC1.Cl", "note": "[GSK1558669]", "%Inh": 76}, {"smiles": "O=C(Nc1cccc(-c2nn3ncccc3c2-c2ccnc(Nc3cccc(C(F)(F)F)c3)n2)c1)c1c(F)cccc1F", "note": "[GSK299495]", "%Inh": 0}, {"smiles": "Cc1cccc(-c2nc(Nc3ccc4ncsc4c3)c3ccccc3n2)n1", "note": "[GW867588]", "%Inh": 0}, {"smiles": "Cl.Nc1ncnc2occ(-c3ccc(NC(=O)Nc4cc(C(F)(F)F)ccc4F)cc3)c12", "note": "[SB-707548]", "%Inh": 11}, {"smiles": "C[C@@H](Oc1cc(-n2cnc3ccc(NC(=O)NC(C)(C)C)cc32)sc1C(N)=O)c1ccccc1Cl", "note": "[GSK346294]", "%Inh": 3}, {"smiles": "c1ccc(-c2cc(-c3c[nH]nc3-c3ccccn3)ccn2)cc1", "note": "[GW576604]", "%Inh": 0}, {"smiles": "Cc1nnc(-c2ccc3occ(-c4ccc(C(C)O)cc4)c3c2)o1", "note": "(centres unmarked)", "%Inh": 10}, {"smiles": "CC(C)Oc1ccc2c(-c3ccnc(Nc4ccc(N5CCN(C)CC5)cc4)n3)cnn2n1", "note": "[GW696155]", "%Inh": 0}, {"smiles": "NS(=O)(=O)c1cccc(-c2ccc3ncc(N4CCOCC4)nc3c2)c1", "note": "[GSK1535721]", "%Inh": 0}, {"smiles": "Fc1ccc(-c2ncn(CCCN3CCOCC3)c2-c2ccccn2)cc1", "note": "[SB-211742]", "%Inh": 0}, {"smiles": "CN(C1=C(c2ccccc2)C(=O)NC1=O)c1ccccc1", "note": "[SB-334860]", "%Inh": 0}, {"smiles": "CCc1nc(-c2cccc(C)c2)c(-c2ccnc(NCc3ccccc3)c2)s1", "%Inh": 0}, {"smiles": "O=C(NCCNc1ccnc(Nc2ccc(F)cc2)n1)Nc1ccccc1F", "note": "[GSK1379880]", "%Inh": 0}, {"smiles": "O=c1cc(N2CCOCC2)nc2n(Cc3cccc(F)c3)ccn12", "note": "[GSK2297430]", "%Inh": 10}, {"smiles": "CC(C)(C)n1cnc2c(N)ncnc21", "note": "[SKF-97359]", "%Inh": 12}, {"smiles": "O=c1cc(N2CCOCC2)nc2n(Cc3cccc(C(F)(F)F)c3)ccn12", "note": "[GSK2297543]", "%Inh": 27}, {"smiles": "Cc1cccc(Cn2ccn3c(=O)cc(N4CCOCC4)nc23)c1", "note": "[GSK2297542]", "%Inh": 0}, {"smiles": "O=C(NCCNc1ccnc(Nc2ccc(F)cc2)n1)c1cc2ccccc2s1", "note": "[GSK1379874]", "%Inh": 0}, {"smiles": "Cn1ccc2ncnc(Oc3ccc(NC(=O)Nc4ccncc4)c(Cl)c3)c21", "%Inh": 3}, {"smiles": "COc1ccc(COc2cc(-n3cnc4ccccc43)sc2C(N)=O)cc1", "note": "[GSK1024304]", "%Inh": 0}, {"smiles": "Cc1ccc(C(=O)NCC(N)=O)cc1-n1c(C)cc(OCc2ccc(F)cc2F)c(Br)c1=O", "%Inh": 0}, {"smiles": "Cc1ccc(NC(=O)c2ccnc(N3CCN(C)CC3)c2)cc1-c1ccc(C(=O)NCC2CC2)cc1", "note": "[GW775604]", "%Inh": 0}, {"smiles": "Fc1ccc(-c2nn3c(OCC(F)(F)F)cccc3c2-c2ccncc2)cc1", "note": "[GW514784]", "%Inh": 14}, {"smiles": "Fc1ccc(-c2ncn(CCCN3CCOCC3)c2-c2cccnc2)cc1", "note": "[SB-211743]", "%Inh": 35}, {"smiles": "O=C(NOCC1CC1)c1ccc(F)c(F)c1Nc1ccc(I)cc1Cl", "%Inh": 0}, {"smiles": "O=C(Nc1n[nH]c2cc(-c3cccc(F)c3)ccc12)C1CC1", "note": "[SB-735464]", "%Inh": 16}, {"smiles": "COc1ccc(Nc2nccc(N3CCC(NC(=O)Nc4cccc(C(C)=O)c4)C3)n2)cc1", "note": "(centres unmarked) [GSK1379731]", "%Inh": 0}, {"smiles": "N#Cc1ccc(-c2cc(-c3c[nH]nc3-c3ccccn3)ccn2)cc1", "note": "[GW693028]", "%Inh": 0}, {"smiles": "COC(=O)Nc1nc2cc(Oc3ccc(NC(=O)Nc4cc(F)ccc4F)cc3)ccc2[nH]1.Cl", "note": "[GW701424]", "%Inh": 0}, {"smiles": "O=c1cc(N2CCOCC2)nc2n(Cc3cccc4ccccc34)ccn12", "note": "[GSK2333389]", "%Inh": 10}, {"smiles": "c1ccc(-c2n[nH]cc2-c2ccnc3ccccc23)nc1", "note": "[GW271431]", "%Inh": 0}, {"smiles": "Nc1nccc(-c2c(-c3ccc(F)cc3)ncn2C2CCN(CC(F)(F)F)CC2)n1", "note": "[SB-236560]", "%Inh": 0}, {"smiles": "NCC(NC(=O)c1cc(-c2cn[nH]c2)c(-c2ccnc3[nH]ccc23)s1)c1ccccc1.O=C(O)C(F)(F)F.O=C(O)C(F)(F)F", "note": "(centres unmarked) [GSK1325775]", "%Inh": 84}, {"smiles": "Cc1c2ccc(N(C)c3ccnc(Nc4cccc(S(N)(=O)=O)c4)n3)cc2nn1Cc1ccccc1.Cl.Cl", "note": "[GW787226]", "%Inh": 0}, {"smiles": "COc1ccc(S(=O)(=O)NC2CCN(c3cc(C)nc(Nc4cccc(C#N)c4)n3)CC2)cc1.O=C(O)C(F)(F)F", "note": "[GSK1653539]", "%Inh": 0}]}]}
